For this experiment, the system named is MDA-MB-231. Nature of the experiment: relative cell viability, compound + RSL3, vs DMSO (fraction of DMSO control); higher = less growth inhibition. The conditions noted are these: 72 h.
With `C[C@H](CCCC(C)(C)O)[C@H]1CC[C@H]2[C@@H]3CC=C4C[C@@H](O)CC[C@]4(C)[C@H]3CC[C@]12C` [25-Hydroxycholesterol] + COC(=O)c1ccc([C@H]2c3[nH]c4ccccc4c3C[C@H](C(=O)OC)N2C(=O)CCl)cc1 [RSL3], the relative cell viability came to 0.649. On to `CN1c2ccccc2C(=O)Nc2cnc(Nc3ccc(N4CCC(O)CC4)cc3)nc21` + COC(=O)c1ccc([C@H]2c3[nH]c4ccccc4c3C[C@H](C(=O)OC)N2C(=O)CCl)cc1 [RSL3], for which the relative cell viability worked out at 0.375. The figure for `NC(=O)c1cnccn1` [Pyrazinamide] + COC(=O)c1ccc([C@H]2c3[nH]c4ccccc4c3C[C@H](C(=O)OC)N2C(=O)CCl)cc1 [RSL3] is 0.558. For `Nc1ncnc2c1ncn2C1OC(COP(=O)(O)O)C(O)C1O` (centres undefined) [Adenosine 5'-monophosphate monohydrate] + COC(=O)c1ccc([C@H]2c3[nH]c4ccccc4c3C[C@H](C(=O)OC)N2C(=O)CCl)cc1 [RSL3], the relative cell viability was found to be 0.622. To `COc1cc(N2CCN(C)CC2)ccc1Nc1ncc2c(n1)N(C1CCC1)C(=O)N(c1c(C)cccc1C)C2` + COC(=O)c1ccc([C@H]2c3[nH]c4ccccc4c3C[C@H](C(=O)OC)N2C(=O)CCl)cc1 [RSL3] belongs 0.747; to `CC(C)(Oc1ccc(C(=O)c2ccc(Cl)cc2)cc1)C(=O)O` [Choline Fenofibrate] + COC(=O)c1ccc([C@H]2c3[nH]c4ccccc4c3C[C@H](C(=O)OC)N2C(=O)CCl)cc1 [RSL3], 0.692; to `O=C(O)CCn1c2c(c3ccccc31)C[C@H](NS(=O)(=O)c1ccc(F)cc1)CC2` [Ramatroban] + COC(=O)c1ccc([C@H]2c3[nH]c4ccccc4c3C[C@H](C(=O)OC)N2C(=O)CCl)cc1 [RSL3], 0.554. On to `Cc1c(C(=O)NN2CCCCC2)nn(-c2ccc(Cl)cc2Cl)c1-c1ccc(Cl)cc1` [Rimonabant] + COC(=O)c1ccc([C@H]2c3[nH]c4ccccc4c3C[C@H](C(=O)OC)N2C(=O)CCl)cc1 [RSL3], for which the relative cell viability worked out at 0.216. Take `C[C@H](CCOc1cccc(CC(=O)O)c1)N(Cc1cccc(C(F)(F)F)c1Cl)CC(c1ccccc1)c1ccccc1` [RGX-104 free Acid] + COC(=O)c1ccc([C@H]2c3[nH]c4ccccc4c3C[C@H](C(=O)OC)N2C(=O)CCl)cc1 [RSL3]: the relative cell viability stood at 0.561. `N[C@@H](Cc1c[nH]cn1)C(=O)O` [histidine] + COC(=O)c1ccc([C@H]2c3[nH]c4ccccc4c3C[C@H](C(=O)OC)N2C(=O)CCl)cc1 [RSL3]: the relative cell viability came to 0.673.

For the compound `N=C(N)NCCC(=O)O` [3-Guanidinopropionic Acid] + COC(=O)c1ccc([C@H]2c3[nH]c4ccccc4c3C[C@H](C(=O)OC)N2C(=O)CCl)cc1 [RSL3], the relative cell viability is 0.659. Regarding `COc1cccc(CNc2ccc(S(=O)(=O)Nc3nc4ccccc4s3)cc2)c1O` + COC(=O)c1ccc([C@H]2c3[nH]c4ccccc4c3C[C@H](C(=O)OC)N2C(=O)CCl)cc1 [RSL3], the relative cell viability came to 0.657. The figure for `CCOC(=O)c1c(NC(=O)CN2CCN(C(=O)c3ccco3)CC2)sc2c1CCC2` + COC(=O)c1ccc([C@H]2c3[nH]c4ccccc4c3C[C@H](C(=O)OC)N2C(=O)CCl)cc1 [RSL3] is 0.476; for `CC(C)(O)c1ccccc1CC[C@@H](SCC1(CC(=O)O)CC1)c1cccc(/C=C/c2ccc3ccc(Cl)cc3n2)c1` [Montelukast] + COC(=O)c1ccc([C@H]2c3[nH]c4ccccc4c3C[C@H](C(=O)OC)N2C(=O)CCl)cc1 [RSL3] it is 0.484.

Regarding `CC(C)(O)[C@@H]1Cc2cc3ccc(=O)oc3cc2O1` [marmesin] + COC(=O)c1ccc([C@H]2c3[nH]c4ccccc4c3C[C@H](C(=O)OC)N2C(=O)CCl)cc1 [RSL3], the relative cell viability was determined as 0.59. For `Cc1ccc(CN(CC(O)COc2cccc3[nH]ccc23)C(C)(C)C)cc1` (centres undefined) + COC(=O)c1ccc([C@H]2c3[nH]c4ccccc4c3C[C@H](C(=O)OC)N2C(=O)CCl)cc1 [RSL3], the relative cell viability turned out to be 0.804.

On to `Fc1ccc(-c2c3cccc(C(F)(F)F)c3nn2Cc2ccc(F)cc2Cl)cc1` + COC(=O)c1ccc([C@H]2c3[nH]c4ccccc4c3C[C@H](C(=O)OC)N2C(=O)CCl)cc1 [RSL3], for which the relative cell viability is 0.578. With `CCN(CC)CCN(Cc1ccc(-c2ccc(C(F)(F)F)cc2)cc1)C(=O)Cn1c(SCc2ccc(F)cc2)nc(=O)c2c1CCC2` [Darapladib] + COC(=O)c1ccc([C@H]2c3[nH]c4ccccc4c3C[C@H](C(=O)OC)N2C(=O)CCl)cc1 [RSL3], the relative cell viability was 0.232. Turning to `O=C(ON1C(=O)CCC1=O)N1CCN(C(c2ccc(Cl)cc2)c2ccc(Cl)cc2)CC1` [Cravatt Reagent] + COC(=O)c1ccc([C@H]2c3[nH]c4ccccc4c3C[C@H](C(=O)OC)N2C(=O)CCl)cc1 [RSL3], the relative cell viability amounted to 0.716. As to `C[C@@H]1O[C@@H](O[C@H]2[C@H](Oc3cc(O)c4c(c3)O[C@H](c3ccc(O)cc3)CC4=O)O[C@H](CO)[C@@H](O)[C@@H]2O)[C@H](O)[C@H](O)[C@H]1O` [Naringin] + COC(=O)c1ccc([C@H]2c3[nH]c4ccccc4c3C[C@H](C(=O)OC)N2C(=O)CCl)cc1 [RSL3], the relative cell viability came out at 0.658. Turning to `Cc1cc(C)c(S(=O)(=O)N(CCc2cccc(Br)c2)Cc2ccc(-c3cccc(S(C)(=O)=O)c3)cc2)c(C)c1` + COC(=O)c1ccc([C@H]2c3[nH]c4ccccc4c3C[C@H](C(=O)OC)N2C(=O)CCl)cc1 [RSL3], the relative cell viability was 0.475.

On to `O=C(c1ccc(NS(=O)(=O)c2cccc3cccnc23)cc1)N1CCN(CC2CC2)CC1` [Mitapivat] + COC(=O)c1ccc([C@H]2c3[nH]c4ccccc4c3C[C@H](C(=O)OC)N2C(=O)CCl)cc1 [RSL3], for which the relative cell viability turned out to be 0.654.

In the case of `CCC(=O)Nc1cccc(Oc2nc(Nc3ccc(N4CCN(C)CC4)cc3OC)ncc2Cl)c1` + COC(=O)c1ccc([C@H]2c3[nH]c4ccccc4c3C[C@H](C(=O)OC)N2C(=O)CCl)cc1 [RSL3], the relative cell viability amounted to 0.3. In the case of `COC(=O)c1sccc1S(=O)(=O)Nc1ccc(Nc2ccccc2)cc1OC` + COC(=O)c1ccc([C@H]2c3[nH]c4ccccc4c3C[C@H](C(=O)OC)N2C(=O)CCl)cc1 [RSL3], the relative cell viability is 0.542.

With `CN1CCN(C(=O)C2C(C(=O)O)[C@H]3CC[C@@H]2O3)CC1` (some centres undefined) + COC(=O)c1ccc([C@H]2c3[nH]c4ccccc4c3C[C@H](C(=O)OC)N2C(=O)CCl)cc1 [RSL3], the relative cell viability turned out to be 0.367.

Turning to `CCNC1(C(N)=O)CCN(c2ncnc3c2nc(-c2ccccc2Cl)n3-c2ccc(Cl)cc2)CC1` [Otenabant] + COC(=O)c1ccc([C@H]2c3[nH]c4ccccc4c3C[C@H](C(=O)OC)N2C(=O)CCl)cc1 [RSL3], the relative cell viability was found to be 0.39. For `CC1=C[C@]2(O)O[C@@]3(CC2=C(C)C)[C@@H](C)CC[C@@H]13` [Curcumenol] + COC(=O)c1ccc([C@H]2c3[nH]c4ccccc4c3C[C@H](C(=O)OC)N2C(=O)CCl)cc1 [RSL3], the relative cell viability turned out to be 0.517. Take `C[C@H](CCC(=O)O)[C@H]1CC[C@H]2[C@@H]3C[C@H](O)[C@@H]4C[C@H](O)CC[C@]4(C)[C@H]3CC[C@]12C` [Hyodeoxycholic acid] + COC(=O)c1ccc([C@H]2c3[nH]c4ccccc4c3C[C@H](C(=O)OC)N2C(=O)CCl)cc1 [RSL3]: the relative cell viability was 0.611.

With `Cc1nc(-c2nc(-c3ccc(OC(F)(F)F)cc3)no2)nn1Cc1cccc(N2CCC(S(C)(=O)=O)CC2)c1` + COC(=O)c1ccc([C@H]2c3[nH]c4ccccc4c3C[C@H](C(=O)OC)N2C(=O)CCl)cc1 [RSL3], the relative cell viability was found to be 0.559. On to `O=C1c2cc(CO)cc(O)c2C(=O)c2c(O[C@@H]3O[C@H](CO)[C@@H](O)[C@H](O)[C@H]3O)cccc21` [Aloe-emodin-8-O-beta-D-glucopyranoside] + COC(=O)c1ccc([C@H]2c3[nH]c4ccccc4c3C[C@H](C(=O)OC)N2C(=O)CCl)cc1 [RSL3], for which the relative cell viability is 0.544. Consider `O=C(NN1CCCCC1)c1nn(-c2ccc(Cl)cc2Cl)c(-c2ccc(C#Cc3ccc(C(F)(F)F)cc3)s2)c1CNS(=O)(=O)N1CCCC1` + COC(=O)c1ccc([C@H]2c3[nH]c4ccccc4c3C[C@H](C(=O)OC)N2C(=O)CCl)cc1 [RSL3], for which the relative cell viability is 0.345.

With `COc1ccc(-c2coc3cc(OC)ccc3c2=O)cc1` [4',7-Dimethoxyisoflavone] + COC(=O)c1ccc([C@H]2c3[nH]c4ccccc4c3C[C@H](C(=O)OC)N2C(=O)CCl)cc1 [RSL3], the relative cell viability turned out to be 0.36.

For the compound `Cc1coc2c1C(=O)C(=O)c1c-2ccc2c(C)cccc12` [Tanshinone I] + COC(=O)c1ccc([C@H]2c3[nH]c4ccccc4c3C[C@H](C(=O)OC)N2C(=O)CCl)cc1 [RSL3], the relative cell viability worked out at 0.305. For the compound `COc1ccc(/C=C/c2cc(O)cc(O[C@@H]3O[C@H](CO)[C@@H](O)[C@H](O)[C@H]3O)c2)cc1` [Deoxyrhapontin] + COC(=O)c1ccc([C@H]2c3[nH]c4ccccc4c3C[C@H](C(=O)OC)N2C(=O)CCl)cc1 [RSL3], the relative cell viability came to 0.693.

`CC(C)(C)N1C(=O)C(Nc2ccc(N3CCCCC3)cc2)=C(c2ccccc2)S1(=O)=O` + COC(=O)c1ccc([C@H]2c3[nH]c4ccccc4c3C[C@H](C(=O)OC)N2C(=O)CCl)cc1 [RSL3]: the relative cell viability is 0.69.

Turning to `CC(C)(C)c1ccc(-c2nc3ccccc3[nH]2)cc1` + COC(=O)c1ccc([C@H]2c3[nH]c4ccccc4c3C[C@H](C(=O)OC)N2C(=O)CCl)cc1 [RSL3], the relative cell viability stood at 0.399. `O=C(O)c1cccc(N=Nc2c(O)[nH]c3ccc(S(=O)(=O)NCc4ccc(F)cc4)cc23)c1` + COC(=O)c1ccc([C@H]2c3[nH]c4ccccc4c3C[C@H](C(=O)OC)N2C(=O)CCl)cc1 [RSL3]: the relative cell viability was 0.611.

Take `Cc1nc(Nc2cnn(C3CCNCC3)c2)nc2c1N(C)C(=O)c1cc3ccccc3cc1N2C` + COC(=O)c1ccc([C@H]2c3[nH]c4ccccc4c3C[C@H](C(=O)OC)N2C(=O)CCl)cc1 [RSL3]: the relative cell viability stood at 0.287. On to `C=CCc1ccc(O)c(-c2cc(CC=C)ccc2O)c1` [Magnolol] + COC(=O)c1ccc([C@H]2c3[nH]c4ccccc4c3C[C@H](C(=O)OC)N2C(=O)CCl)cc1 [RSL3], for which the relative cell viability is 0.668.
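Further: breast cancer cell viability read out with the CCK-8 kit after co-treatment of each compound with the ferroptosis inducer RSL3.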
